# In PubChem BioAssay (NCI):
# Compounds without any hit were thinned out: in the full panel of roughly 83,000, 20% have a hit.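 Activity criterion: percent growth below 10, measured after cells in 96-well plates were exposed to a single compound concentration for 48 hours.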 Unmarked numbers belong to inactive results. The source made the active and inactive calls.
# Experiments:
# Assay in all cases: NCI-60 one-dose screen, 48 h (100 = growth as untreated, 0 = no growth, -100 = all killed)
# Conditions in all cases: 10 µM unless noted
# HCT-15 colon = test system: HCT-15 colon
# HT29 colon = test system: HT29 colon
# SNB-75 CNS = test system: SNB-75 CNS
# SNB-19 CNS = test system: SNB-19 CNS
# U251 CNS = test system: U251 CNS
# PC-3 prostate = test system: PC-3 prostate
# SK-MEL-5 melanoma = test system: SK-MEL-5 melanoma
# LOX IMVI melanoma = test system: LOX IMVI melanoma
# SK-MEL-28 melanoma = test system: SK-MEL-28 melanoma
# UACC-62 melanoma = test system: UACC-62 melanoma
SMILES,growth (HCT-15 colon),growth (HT29 colon),growth (SNB-75 CNS),growth (SNB-19 CNS),growth (U251 CNS),growth (PC-3 prostate),growth (SK-MEL-5 melanoma),growth (LOX IMVI melanoma),growth (SK-MEL-28 melanoma),growth (UACC-62 melanoma)
N#CC1=C(N)Oc2c(sc3c(Br)cccc23)C1c1ccc(Cl)cc1 (stereo not drawn),8.47% (active),-14.2% (active),4.29% (active),37%,7.28% (active),17.3%,17.3%,23.3%,44.8%,–
CCSc1nc2scc(C)c2c(=O)[nH]1,104%,105%,90.2%,96.5%,97.1%,98.7%,99.9%,99.7%,105%,–
C1CN(SSN2CCOCC2)CCO1,19.2% [100 µM],-50.6% [100 µM] (active),48.3% [100 µM],67% [100 µM],-28% [100 µM] (active),31.2% [100 µM],25.7% [100 µM],-41% [100 µM] (active),-43.3% [100 µM] (active),19.8% [100 µM]
NC(N)=NCCCCCNc1noc(Cc2c[nH]c3cc(Br)ccc23)n1,102%,73.7%,37.6%,37.5%,21.6%,31.8%,68.1%,70.5%,86.9%,56.1%
N#Cc1c(-c2ccccc2)cc(-c2ccccc2)n(CCCC(=O)Nc2ccccc2N)c1=O,28.1%,49.5%,-9.01% (active),62.2%,56.7%,67.4%,48.4%,48%,65.9%,34.2%
Cc1c2cnccc2c(C)c2c1c1cc(C#N)ccc1n2C,-20.6% (active),-18.9% (active),-35.8% (active),-1.41% (active),-10.5% (active),-17.2% (active),-98.7% (active),-35.6% (active),-39.7% (active),–
CC(O)(c1ccccc1)C(c1ccccc1)C1CCCCN1 (stereo not drawn),96.6%,99.3%,100%,99.5%,100%,105%,103%,96.8%,109%,95.8%
Cc1ccc(-c2nc(N3CCCNCC3)c3oc(-c4ccc(C)cc4)nc3n2)cc1,-72.9% (active),-87.1% (active),97.7%,58.2%,-92.4% (active),-89.5% (active),88.1%,-79.3% (active),89.8%,–
Cc1ccc(Nc2cc(N)nc(N)n2)cc1Cl,97.1%,98.2%,80.2%,104%,97.3%,94.2%,97.5%,97.3%,109%,–
CC/C(=C(/c1ccc(Cl)cc1)c1ccc(OCCN(C)C)cc1)c1ccc(Cl)cc1,32.2%,22.4%,61.9%,78.4%,37.8%,71.4%,86.4%,65.3%,90.3%,96.3%
Ic1ccc(OCCCCn2ccnc2)cc1,74.5%,27.5%,64.5%,65.2%,67.8%,48.6%,79.6%,80.3%,55.9%,–
O=c1scc(-c2ccc(C(F)(F)F)cc2)s1,93.4%,89.4%,63.5%,91.8%,95.2%,87.8%,97%,103%,–,–
O=C(CSc1oc(-c2ccccc2)nc1S(=O)(=O)c1ccccc1)Nc1ccc(F)cc1,73.7%,91.7%,87.8%,93.5%,93.8%,52.7%,78.8%,94%,98.4%,66.4%
Nc1ncnc2c1N=C(c1ccc(Br)cc1)CC(c1cccc(Nc3ccnc4cc(C(F)(F)F)ccc34)c1)N2 (stereo not drawn),27.2%,26.4%,66.2%,70.6%,51%,39%,49.5%,63.3%,72.2%,–
COc1ccc(-c2cc(-c3ccc(Cl)cc3)c(C#N)c(=O)n2Cc2ccc(C(=O)Nc3ccccc3N)cc2)cc1,68.2%,107%,55.9%,80.2%,88.7%,79.6%,–,69.3%,70%,49.5%
Cn1cc(C(=O)c2nc(-c3c[nH]c4ccccc34)no2)c2cc(F)ccc21,33.2%,8.8% (active),27.4%,38.8%,28.5%,41.9%,–,39.5%,64.6%,31.7%
N#Cc1ccc(O)c(C2=NCC(c3ccccc3)O2)c1 (stereo not drawn),20.8%,46.2%,74.9%,46%,19.6%,31.6%,–,25.9%,86.4%,37.8%
